# Measurements reported in the supplement of paper PMC8728848.
# Only a selection was taken, and the strongest signals are over-represented in it overall.
# Key:
# Test in all cases: glycan array binding signal (z-score within array); higher = stronger binding
# Details in all cases: glycan notation: IUPAC condensed, linker removed
# [1] = target: Fuc(a1-2)Gal(b1-3)GalNAc(a1-3)[Fuc(a1-2)]Gal(b1-4)GlcNAc
# Summary of the method: (§1)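 Columns mapping to the same glycan were averaged after glycan names were converted to IUPAC-condensed notation. The data come from 3228 arrays in the Consortium for Functional Glycomics database, limited to those with an available protein sequence. Binding is reported as a within-array Z-score averaged across arrays of one protein sequence and across linkers.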
# [2] = target: Fuc(a1-2)Gal(b1-4)GlcNAc(b1-2)Man(a1-3)[Fuc(a1-2)Gal(b1-4)GlcNAc(b1-2)Man(a1-6)]Man(b1-4)GlcNAc(b1-4)GlcNAc
# Summary of the method: as §1
# [3] = target: Fuc(a1-2)Gal(b1-4)GlcNAc(b1-2)Man(a1-3)[Fuc(a1-2)Gal(b1-4)GlcNAc(b1-2)Man(a1-6)]Man(b1-4)GlcNAc(b1-4)[Fuc(a1-6)]GlcNAc
# Summary of the method: as §1
# [4] = target: Fuc(a1-2)Gal(b1-4)GlcNAc(b1-6)GalNAc
# Summary of the method: as §1
# [5] = target: Fuc(a1-2)Gal6S(b1-3)GlcNAc6S
# Summary of the method: as §1
# [6] = target: Fuc(a1-2)Gal6S(b1-4)Glc6S
# Summary of the method: as §1
# [7] = target: Fuc(a1-2)[Gal(a1-3)]Gal(b1-3)GlcNAc(b1-2)Man(a1-3)[Fuc(a1-2)[Gal(a1-3)]Gal(b1-3)GlcNAc(b1-2)Man(a1-6)]Man(b1-4)GlcNAc(b1-4)[Fuc(a1-6)]GlcNAc
# Summary of the method: as §1
# [8] = target: Fuc(a1-2)[Gal(a1-3)]Gal(b1-4)GlcNAc(b1-2)Man(a1-3)[Fuc(a1-2)[Gal(a1-3)]Gal(b1-4)GlcNAc(b1-2)Man(a1-6)]Man(b1-4)GlcNAc(b1-4)[Fuc(a1-6)]GlcNAc
# Summary of the method: as §1
# [9] = target: Fuc(a1-2)[Gal(a1-3)]Gal(b1-4)[Fuc(a1-3)]GlcNAc
# Summary of the method: as §1
# [10] = target: Fuc(a1-2)[GalNAc(a1-3)]Gal(b1-3)GalNAc(a1-3)[Fuc(a1-2)]Gal(b1-4)GlcNAc
# Summary of the method: as §1
# [11] = target: Fuc(a1-2)[GalNAc(a1-3)]Gal(b1-3)GlcNAc
# Summary of the method: as §1
# [12] = target: Fuc(a1-2)[GalNAc(a1-3)]Gal(b1-3)GlcNAc(b1-2)Man(a1-3)[Fuc(a1-2)[GalNAc(a1-3)]Gal(b1-3)GlcNAc(b1-2)Man(a1-6)]Man(b1-4)GlcNAc(b1-4)[Fuc(a1-6)]GlcNAc
# Summary of the method: as §1
# [13] = target: Fuc(a1-2)[GalNAc(a1-3)]Gal(b1-3)GlcNAc(b1-3)GalNAc
# Summary of the method: as §1
# [14] = target: Fuc(a1-2)[GalNAc(a1-3)]Gal(b1-3)GlcNAc(b1-6)GalNAc
# Summary of the method: as §1
# [15] = target: Fuc(a1-2)[GalNAc(a1-3)]Gal(b1-4)GlcNAc(b1-2)Man(a1-3)[Fuc(a1-2)[GalNAc(a1-3)]Gal(b1-4)GlcNAc(b1-2)Man(a1-6)]Man(b1-4)GlcNAc(b1-4)GlcNAc
# Summary of the method: as §1
# [16] = target: Fuc(a1-2)[GalNAc(a1-3)]Gal(b1-4)GlcNAc(b1-3)GalNAc
# Summary of the method: as §1
# [17] = target: Fuc(a1-2)[GalNAc(b1-3)]Gal
# Summary of the method: as §1
# Fuc(a1-3)GlcNAc = target: Fuc(a1-3)GlcNAc
# Summary of the method: as §1
# [18] = target: Fuc(a1-3)[GalNAc(b1-4)]GlcNAc6S
# Summary of the method: as §1
# [19] = target: Fuc(a1-3)[GalNAc3S(b1-4)]GlcNAc
# Summary of the method: as §1
# Fuc(b1-3)GlcNAc = target: Fuc(b1-3)GlcNAc
# Summary of the method: as §1
# [20] = target: Gal(a1-3)Gal(b1-4)GlcNAc(b1-3)GalNAc
# Summary of the method: as §1
# [21] = target: Gal(b1-3)GalNAc(a1-3)[Fuc(a1-2)]Gal(b1-4)Glc
# Summary of the method: as §1
# [22] = target: Gal(b1-3)GlcNAc(b1-2)Man(a1-3)[Gal(b1-3)GlcNAc(b1-2)Man(a1-6)]Man(b1-4)GlcNAc(b1-4)[Fuc(a1-6)]GlcNAc
# Summary of the method: as §1
# [23] = target: Gal(b1-4)GalNAc(a1-3)[Fuc(a1-2)]Gal(b1-4)GlcNAc
# Summary of the method: as §1
# Gal(b1-4)Glc = target: Gal(b1-4)Glc
# Summary of the method: as §1
# [24] = target: Gal(b1-4)GlcNAc(b1-2)Man(a1-3)[Gal(b1-4)GlcNAc(b1-2)][GlcNAc(b1-4)]Man(b1-4)GlcNAc(b1-4)GlcNAc
# Summary of the method: as §1
# [25] = target: Gal(b1-4)GlcNAc(b1-3)Gal(b1-4)[Fuc(a1-3)GlcNAc(b1-6)]Gal(b1-4)Glc
# Summary of the method: as §1
# Gal6S(b1-4)Glc = target: Gal6S(b1-4)Glc
# Summary of the method: as §1
# Gal6S(b1-4)GlcNAc6S = target: Gal6S(b1-4)GlcNAc6S
# Summary of the method: as §1
# GlcA(b1-6)Gal = target: GlcA(b1-6)Gal
# Summary of the method: as §1
# [26] = target: GlcNAc(b1-2)Man(a1-3)[GlcNAc(b1-2)Man(a1-6)]Man(b1-4)GlcNAc(b1-4)[Fuc(a1-6)]GlcNAc
# Summary of the method: as §1
# [27] = target: GlcNAc(b1-2)[GlcNAc(b1-4)]Man(a1-3)[GlcNAc(b1-4)][GlcNAc(b1-2)[GlcNAc(b1-6)]Man(a1-6)]Man(b1-4)GlcNAc(b1-4)[Fuc(a1-6)]GlcNAc
# Summary of the method: as §1
# [28] = target: GlcNAc(b1-4)[GlcNAc(b1-6)]GalNAc
# Summary of the method: as §1
# [29] = target: Neu5Ac(a2-3)Gal(b1-4)GlcNAc(b1-2)[Neu5Ac(a2-3)Gal(b1-4)GlcNAc(b1-6)]Man(a1-6)[Neu5Ac(a2-3)Gal(b1-4)GlcNAc(b1-2)Man(a1-3)]Man(b1-4)GlcNAc(b1-4)GlcNAc
# Summary of the method: as §1
# [30] = target: Neu5Ac(a2-3)Gal(b1-4)[Fuc(a1-3)]GlcNAc(b1-3)Gal(b1-4)GlcNAc
# Summary of the method: as §1
# [31] = target: Neu5Ac(a2-3)Gal(b1-4)[Fuc(a1-3)]GlcNAc(b1-3)GalNAc
# Summary of the method: as §1
# [32] = target: Neu5Ac(a2-3)GalNAc(b1-4)GlcNAc
# Summary of the method: as §1
# [33] = target: Neu5Ac(a2-6)Gal(b1-4)GlcNAc(b1-3)Gal(b1-4)[Fuc(a1-3)]GlcNAc(b1-3)Gal(b1-4)[Fuc(a1-3)]GlcNAc
# Summary of the method: as §1
# [34] = target: Neu5Ac(a2-6)Gal(b1-4)GlcNAc(b1-6)[Gal(b1-3)GlcNAc(b1-3)]Gal(b1-4)Glc
# Summary of the method: as §1
# [35] = target: Neu5Ac(a2-6)GlcNAc(b1-4)GlcNAc
# Summary of the method: as §1
# [36] = target: Neu5Ac(a2-8)Neu5Ac(a2-8)Neu5Ac
# Summary of the method: as §1
# [37] = target: Neu5Gc(a2-3)Gal(b1-3)GlcNAc
# Summary of the method: as §1
# Neu5Gc(a2-3)Gal(b1-4)Glc = target: Neu5Gc(a2-3)Gal(b1-4)Glc
# Summary of the method: as §1
binder,measurement,setting,value
"CvGal1 (Crassostrea virginica), A7Y0I5 (protein) MTYQISKISQPFTSYIPNGLHIGKHLLLRGRVSYGTEAFAINLQQNPEPCNGEVAFHFNPRPGEQQCVRNSFDGGSWMDEERDQPHFPFDEGRSFTLRIEVAEEGFRTYVNGKPYVNFSHRLDLGNVHYLYLTEGAEFYDISYQDRYTLPYKSEIPQQMNVGKAVRIRGASQDNDGFSVNFACDPDNENCAFHFNPRPNEGVVVRNANLGGWGDEERDYEAEFPFHPYNYFDAMFICTDDKYLVHVNDKYFTEFNHRGGVDASSFFNIVGNLDIQDVEYFEPLEDDFVKTIPSGLVKGDVLIFRGFMKPGGDTFSINFMNGYSVEDDIAFHLNPRVGEGQVVMNCCMGGAWGDEEREDIPSPLADREPFEVKVVVKKNKFKVYVNGKKCMKFAARGNLEDIKGVNIKGEAYVYEVKLERKLEDSWEYLPGGFRVGGWVVVQAIPKKGSEGFAINFRTGSDEDSDIAFHFNPRLQENCTIRNSCAGGAWGGEERDQPDFPFEKKDTCEIAIQAQPDRFVTYVNGKRYIEFNHRLPLESITCVELTGRADFFEPKFF",glycan array binding signal (z-score),[1],6.13
same,glycan array binding signal (z-score),[2],0.157
same,glycan array binding signal (z-score),[3],-0.053
same,glycan array binding signal (z-score),[4],-0.258
same,glycan array binding signal (z-score),[5],-0.213
same,glycan array binding signal (z-score),[6],-0.259
same,glycan array binding signal (z-score),[7],0.478
same,glycan array binding signal (z-score),[8],1.42
same,glycan array binding signal (z-score),[9],-0.263
same,glycan array binding signal (z-score),[10],3.63
same,glycan array binding signal (z-score),[11],4.14
same,glycan array binding signal (z-score),[12],4.71
same,glycan array binding signal (z-score),[13],1.75
same,glycan array binding signal (z-score),[14],3.97
same,glycan array binding signal (z-score),[15],6.1
same,glycan array binding signal (z-score),[16],5.16
same,glycan array binding signal (z-score),[17],-0.306
same,glycan array binding signal (z-score),Fuc(a1-3)GlcNAc,-0.088
same,glycan array binding signal (z-score),[18],-0.215
same,glycan array binding signal (z-score),[19],-0.259
same,glycan array binding signal (z-score),Fuc(b1-3)GlcNAc,-0.219
same,glycan array binding signal (z-score),[20],-0.197
same,glycan array binding signal (z-score),[21],3.55
same,glycan array binding signal (z-score),[22],-0.265
same,glycan array binding signal (z-score),[23],4.11
same,glycan array binding signal (z-score),Gal(b1-4)Glc,-0.253
same,glycan array binding signal (z-score),[24],-0.195
same,glycan array binding signal (z-score),[25],-0.264
same,glycan array binding signal (z-score),Gal6S(b1-4)Glc,-0.291
same,glycan array binding signal (z-score),Gal6S(b1-4)GlcNAc6S,-0.182
same,glycan array binding signal (z-score),GlcA(b1-6)Gal,-0.259
same,glycan array binding signal (z-score),[26],-0.3
same,glycan array binding signal (z-score),[27],-0.249
same,glycan array binding signal (z-score),[28],-0.23
same,glycan array binding signal (z-score),[29],-0.283
same,glycan array binding signal (z-score),[30],-0.226
same,glycan array binding signal (z-score),[31],-0.166
same,glycan array binding signal (z-score),[32],-0.277
same,glycan array binding signal (z-score),[33],-0.28
same,glycan array binding signal (z-score),[34],-0.245
same,glycan array binding signal (z-score),[35],-0.303
same,glycan array binding signal (z-score),[36],-0.236
same,glycan array binding signal (z-score),[37],-0.239
same,glycan array binding signal (z-score),Neu5Gc(a2-3)Gal(b1-4)Glc,-0.311
